Here are results for 46 compounds from PubChem BioAssay AID2685 (National Center for Advancing Translational Sciences (NCATS), 2010).

Among all 320,000 compounds or so, about 2,100 (0.66%) were called active. Inconclusive results (about 53%) are left out. The call rests on the fitted dose curve; in most records, active means well fitted inhibition curve with a large enough effect in the signal ratio, with a control signal flat (not every such curve was filed as active); inconclusive means small, poorly fitted or top-dose-only effect, or effect the other way, or a change in a side signal; inactive means flat fitted curve, though single readings scatter; the % refers to the signal ratio. What follows is part of a selection rich in actives, with near analogues and random picks from the rest.
Potency means the concentration at half of the fitted maximal effect.

This experiment is described as follows: qHTS Assay for Lipid Storage Modulators in Drosophila S3 Cells.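 On cell number change: cells counted by Cell Tracker Red CMTPX staining in the red channel.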 On lipid storage change, negative = inhibition: on the % scale 0 is the no-effect control and ±100 the full control effect. Particulars: BODIPY lipid droplet fluorescence, 18-24 h, cells fed with added oleic acid; cell number change: measured here: cell count max response; series mostly up to 46.1 µM; lipid storage change, negative = inhibition: at the top concentration. An outline of the steps:
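Laser-scanning cytometry quantifies lipid droplet accumulation (500–530 nm total intensity; droplet/cell object ratio) in oleic acid-fed (400 uM added) Drosophila S3 cells treated with a concentration series. 20 uM Triacsin C defined 100% inhibition.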
As for `CCN1CCN(Cc2ccc(NC(=O)c3ccc(C)c(NC(=O)c4c[nH]c5cc(C(F)(F)F)ccc5c4=O)c3)cc2C(F)(F)F)CC1`, the Potency is 10.3 µM (active) and the cell number change is -28.9%. Regarding `CC1(C)CC(=O)C2=C(C1)Oc1ncn(Cc3ccco3)c(=N)c1C2c1ccccc1` (stereo not given), the call was inactive and the cell number change is -0.936%. On to `CCCCC(=O)NS(=O)(=O)c1ccc(N=NN2CCOCC2)cc1`, for which the result was inactive and the cell number change came to -7.29%. On to `Cc1nc2nc(NC(=O)c3ccco3)nn2c(C)c1Cl`, for which the “lipid storage change, negative = inhibition” value was 6.53% (inactive) and the cell number change worked out at 16.3%. Consider `CNC(=O)CN(C)S(=O)(=O)c1ccc(F)cc1`, for which the Potency was 20.6 µM (active).

In the case of `Cc1ccc(-c2c(C(=O)N/N=C/c3ccco3)nnn2-c2nonc2N)cc1`, the outcome was inactive and the cell number change is -15%. Consider `CC1=NN(C(N)=S)C(=O)C1N=Nc1ccccc1O` (stereo not given), for which the “lipid storage change, negative = inhibition” value was 2.59% (inactive) and the cell number change came out at -20.1%. As for `CCOC(=O)C1=C(COC(=O)Cc2ccc(Cl)cc2)NC(=O)NC1C` (stereo not given), the “lipid storage change, negative = inhibition” value was 19.6% (inactive) and the cell number change worked out at 5.22%. Regarding `COc1ccc(C(=O)OCc2cc(C)ccc2C)cc1S(=O)(=O)N1CCCC1`, the Potency is 0.082 µM (active) and the cell number change is -10.2%.

`CCc1ccc(N2CC(C(=O)Nc3nc4ccc(S(C)(=O)=O)cc4s3)CC2=O)cc1` (stereo not given): the Potency is 2.31 µM (active) and the cell number change is -21.1%.

Consider `c1ccc(C(c2ccccc2)N2CCN(c3ccc4ccccc4n3)CC2)cc1`, for which the “lipid storage change, negative = inhibition” value is -1.57% (inactive) and the cell number change worked out at 9.37%. `CCCN(C(=O)COC(=O)CCOc1ccccc1)c1c(N)n(Cc2ccccc2)c(=O)[nH]c1=O`: the Potency is 14.6 µM (active) and the cell number change stood at -10.8%. As for `Nc1c(-c2ccc3c(c2)OCCO3)oc2ccccc2c1=O`, the Potency is 1.84 µM (active) and the cell number change stood at -8.11%. In the case of `CCOC(=O)C1CCN(C(=O)CCc2c(C)nc3c(-c4ccc(F)cc4)c(C)nn3c2C)CC1`, the “lipid storage change, negative = inhibition” value was 6.7% (inactive) and the cell number change was 9.15%. In the case of `Cc1cc(C(=O)CCl)c(C)n1CCc1ccc(F)cc1`, the “lipid storage change, negative = inhibition” value was -0.0782% (inactive) and the cell number change amounted to -8.52%.

Regarding `O=C(Cc1cccs1)NCCn1ccc2ccccc21`, the “lipid storage change, negative = inhibition” value was 17.3% (inactive). Turning to `CCCC(=O)NCCSC`, the “lipid storage change, negative = inhibition” value is 5.9% (inactive) and the cell number change is -17.4%.

Turning to `CNS(=O)(=O)c1cccc2cccnc12`, the cell number change came to 10% and the lipid storage change, negative = inhibition is 11.3% [at 9.22 µM] (inactive). As for `O=C(Nc1ccc(C(=O)N2CCOCC2)cc1)Nc1cccc(Cl)c1`, the “lipid storage change, negative = inhibition” value was 14.8% (inactive) and the cell number change was found to be 5.64%. With `Cc1nn(S(=O)(=O)N2CCOCC2)c(C)c1Br`, the “lipid storage change, negative = inhibition” value is -9.45% (inactive) and the cell number change was -1.55%.

`COc1cc(NC(=O)CC2NCCNC2=O)cc(OC)c1` (stereo not given): the “lipid storage change, negative = inhibition” value was -4.51% (inactive) and the cell number change was 2.74%. The matching figures for `Cc1cc(=O)[nH]c(SCC(=O)O)c1C#N`: 18.1% (inactive) and -1.88%. `O=C(/C=C/c1cccc([N+](=O)[O-])c1)c1ccc2c(c1)OCCO2`: the Potency was 18.4 µM (active) and the cell number change was -6.34%. As to `COc1ccc(CC(=O)Nc2cccc(S(=O)(=O)N3CCCCC3)c2)cc1`, the “lipid storage change, negative = inhibition” value was 11.3% (inactive) and the cell number change was -18.3%. Regarding `CCCCn1c(-c2cccc3ccccc23)nc2cc3[nH]c(=O)c(C(C)C)nc3cc21`, the Potency was 20.6 µM (active) and the cell number change is -23%. For `CCOC(=O)C1=C(CS(=O)(=O)c2ccc(Cl)cc2)NC(=O)NC1c1ccc(O)c(OC)c1` (stereo not given), the “lipid storage change, negative = inhibition” value is -8.07% (inactive) and the cell number change is 23%. For the compound `CCOC(=O)c1c(-c2ccccc2)csc1NC(=O)CSc1nc(N)cc(N)n1`, the “lipid storage change, negative = inhibition” value is 13.1% (inactive) and the cell number change was 11.6%. In the case of `Cc1cc(C)c(OCCCCCNCCO)c(C)c1`, the Potency was 25.9 µM (active) and the cell number change was -17.5%. For the compound `O=C(NNC(=O)c1ccc(Br)s1)NC1CCCCC1`, the “lipid storage change, negative = inhibition” value was 2.2% (inactive) and the cell number change was 8.62%. In the case of `O=C(NCC(F)(F)F)Nc1nnc(C(F)(F)F)s1`, the “lipid storage change, negative = inhibition” value was 0.908% (inactive) and the cell number change amounted to 0.475%. Consider `CC(=O)Nc1ccc(S(=O)(=O)NC(C)c2nc(-c3ccccc3)no2)cc1` (stereo not given), for which the compound was classed as inactive and the cell number change was 16.2%. For the compound `CCOC(=O)N1CCN(CC(O)c2c[nH]c3ccccc23)CC1` (stereo not given), the result was inactive and the cell number change is 14.4%. Consider `CCOC(=O)c1ccc(NC(=O)c2nc[nH]c2C(=O)N2CCc3ccccc3C2)cc1`, for which the compound was called inactive and the cell number change was 9.14%. Take `CC(=O)NC1(C(F)(F)F)C(=O)Nc2c1c(=O)n(C)c(=O)n2C` (stereo not given): the “lipid storage change, negative = inhibition” value is -1.58% (inactive) and the cell number change amounted to -13.1%. In the case of `CC(=O)c1ccc(S(=O)(=O)NC2CCSc3ccccc32)cc1` (stereo not given), the “lipid storage change, negative = inhibition” value was 34% (inactive) and the cell number change is 11.1%. For the compound `COc1ccc(C(=O)C(C)OC(=O)c2cccc(S(=O)(=O)Nc3cc(Cl)c(OC)cc3OC)c2)cc1` (stereo not given), the “lipid storage change, negative = inhibition” value was 19.9% (inactive) and the cell number change is -7.94%. In the case of `CC(=O)c1c(C)[nH]c(C(=O)Nc2nccs2)c1C`, the compound was called inactive and the cell number change turned out to be 5.23%. `Cc1cccc(NC(=O)NC(C)C(c2ccccc2)N2CCN(C)CC2)c1` (stereo not given): the “lipid storage change, negative = inhibition” value was 4.89% (inactive) and the cell number change was -13.4%.

For `O=C(COC(=O)c1ccccn1)Nc1cccc(Cl)c1`, the “lipid storage change, negative = inhibition” value is -15.1% (inactive) and the cell number change was -4.94%. As to `Cc1ccc(-n2ncc3c(SCc4ccccc4)ncnc32)cc1`, the “lipid storage change, negative = inhibition” value was -1.89% (inactive) and the cell number change was 8.14%. Consider `O=C(c1ccc(N2C(=O)C3CC=C(Cl)CC3C2=O)cc1)N1CCOCC1` (stereo not given), for which the “lipid storage change, negative = inhibition” value is -4.16% (inactive) and the cell number change was 30%. For `CCCN(CC(=O)Nc1ccccc1OC)C(=O)CCC(=O)c1ccc(Cl)s1`, the call was inactive and the cell number change is -12.8%. Turning to `CN(c1ccccc1)c1ccc(/C=C(\C#N)c2nnc3n2CCCCC3)cc1[N+](=O)[O-]`, the result was inactive and the cell number change is 0.8%.

As to `Cn1cc(CCC(=O)N2CCCC(CCC(=O)NCc3ccccc3F)C2)cn1` (stereo not given), the “lipid storage change, negative = inhibition” value was 6.07% (inactive) and the cell number change was 3.88%. For the compound `CCOc1ccc(NC(=O)CCC(=O)NNC(=O)c2ccc(Br)o2)cc1`, the Potency is 6.51 µM (active) and the cell number change turned out to be 5.86%. On to `CC(C)N1CC2=C(OC(N)=C(C#N)C2c2cccnc2)/C(=C/c2cccnc2)C1` (stereo not given), for which the “lipid storage change, negative = inhibition” value is 11.8% (inactive) and the cell number change was -0.305%.
